# Assay results reported in PubChem BioAssay AID434970 (Sanford-Burnham Center for Chemical Genomics, 2010).
# Hit rate of the full screen: of about 11,000 compounds, about 310 (2.8%) were called active. Cut-off read from the data, not from the text of the source: active = activity change below about -85%; inactive = the rest. This excerpt belongs to a sample that is enriched for actives.
# Test system: intestinal alkaline phosphatase [Mus musculus]
# Assay: mouse intestinal phosphatase enzyme activation – biochemical, luminescence, single concentration, confirmation (AID 434970)
# Conditions: purified mouse IAP, CDP-Star luminescence, 30 min, at 10 µM; activation factor: measured here: IAP activation factor, stronger effect = higher value; activity change, negative = activation: stronger effect = lower value
SMILES,activation factor,"activity change, negative = activation"
Cc1ccc(CN2C3CCCC2CC(NC(=O)Nc2cccc(F)c2)C3)cc1 (stereo not given),4.48,-348% (active)
CC(CO)(CO)N=Cc1c(O)n(-c2cccc3ccccc23)c(=O)[nH]c1=O,1.12,-12.2% (inactive)
O=[N+]([O-])c1cc(S(=O)(=O)c2ccc(O)c([N+](=O)[O-])c2)ccc1O,0.471,52.9% (inactive)
CCOc1ccc2nc(N3CCC(C(=O)N4CCC5(CC4)OCCO5)CC3)sc2c1,0.97,3% (inactive)
CCOC(=O)c1c(-n2c(C)cc(C=C3C(=O)NC(=S)NC3=O)c2C)sc2c1CCCC2,0.649,35.1% (inactive)
Cc1ccc(CN2C3CCCC2CC(NC(=S)NCc2ccccc2)C3)cc1 (stereo not given),2.88,-188% (active)
CCOP(=O)(C(NC(=O)c1ccccc1Cl)=C(Cl)Cl)c1ccccc1 (stereo not given),1.07,-6.55% (inactive)
Cc1cc(C)cc(NC(=S)NC2CC3CCCC(C2)N3Cc2cccs2)c1 (stereo not given),2.5,-150% (active)
Clc1ccc(C(c2ccc(Cl)cc2)n2cc[n+](CC(OCc3ccc(Cl)cc3Cl)c3ccc(Cl)cc3Cl)c2)cc1 (stereo not given),31,-3000% (active)
CC1(C)CSC(Nc2ccc(F)c(Cl)c2)=N1,0.924,7.6% (inactive)
COc1ccc(P2(=O)Nc3ccccc3N2)cc1,0.951,4.95% (inactive)
COc1ccc(-n2c(=O)[nH]c3ccccc3c2=O)c(OC)c1,1.08,-7.55% (inactive)
O=C(Cn1cnc2ccccc2c1=O)NCCC(=O)N1CCC2(CC1)OCCO2,1.09,-9.25% (inactive)
O=C(Cc1ccccc1)Oc1ccccc1N1C(=O)CCC1=O,1.07,-7.1% (inactive)
CCOC(=O)c1ccc(N2C(=O)CC(N3CC=C(c4ccc(F)cc4)CC3)C2=O)cc1 (stereo not given),0.996,0.45% (inactive)
Cc1cc(NC(=O)COC(=O)c2c(C)nn(Cc3ccccc3)c2Cl)no1,0.971,2.9% (inactive)
CCc1ccc(N2C(=O)NC(=O)C(Cc3ccc(OC)cc3OC)C2=O)cc1 (stereo not given),1.06,-5.6% (inactive)
Cc1nc2cc(F)ccc2n1C1CCN(Cc2nnnn2CCc2ccccc2)CC1,1.13,-13.2% (inactive)
CN1CCN(Cc2cc(C(C)(C)C)c(O)c(C(C)(C)C)c2)CC1,0.944,5.6% (inactive)
CSc1ccc(C(=O)C(C)(C)N2CCOCC2)cc1,0.965,3.5% (inactive)
